# Screens from PubChem.
# aSyn UTR act = Activators via SNCA 5'UTR binding, MLPCN; activity score, % (tested at 7.5 µM), hits read low; 7.1% of 300,000 active; alpha-synuclein 5'UTR reporter, activators screen; in the data active = activity score below about -60%
# Active calls of the source: *. Only a sample is shown.
SMILES,aSyn UTR act
CC(=O)Nc1ccc(N=Nc2ccccc2)cc1,-179*
O=C1/C(=C/C=C/c2ccco2)SC(=S)N1c1ccc(O)cc1,-78*
O=C(/C=C/c1ccc2ccccc2n1)c1cc(Cl)ccc1O,-69*
C/C(=N/Nc1ccc([N+](=O)[O-])cc1)c1ccc(C)cc1C,-89*
Cn1c(/C=N/Nc2nc3ccccc3[nH]2)nc2ccccc21,-188*
CCOc1cc(/C=C/c2cc(C(F)(F)F)[nH]c(=O)n2)ccc1O,-79*
COc1cc(/C=N/NC(=O)c2ccoc2C)cc(OC)c1O,-90*
COc1ccc2c(c1OC)C(=O)N(c1cccc(C)c1)C2,-114*
CCOc1ccc(OCc2ccc(C(=O)OCc3ccccn3)o2)cc1,-64*
CCCCNc1cnn(-c2ccccc2)c(=O)c1Cl,-74*
BrCCOCCOc1ccc2ccccc2c1,-130*
CC(=O)Nc1ccccc1C(=O)C(=O)Nc1cccc(F)c1,-149*
CCCN1CCN(CCCNC(=O)c2ccc3nc(N4CCCCC4)sc3c2)CC1,-214*
COc1ccc2sc3ccccc3c(=O)c2c1OC,-145*
C/C(=N/NC(=O)c1ccc(Cl)s1)c1ccc(NC(=O)COc2ccc(Cl)cc2)cc1,-77*
CN1CCc2c(sc3nc(SCC(=O)NCc4ccco4)n(-c4ccccc4)c(=O)c23)C1,-84*
CCN(CC)c1ccc(Nc2nc(-c3cccnc3)cs2)cc1,-210*
COc1cc(NC(=O)n2ncc3cc(Cl)ccc32)cc(OC)c1,-186*
Cc1ccc(C(=O)NNC(=O)CCCN2C(=O)/C(=C/c3ccccc3Cl)SC2=S)cc1,69
O=C1CCCc2nc3c(cc21)C(O)Oc1c-3ccc2ccccc12 (stereo not drawn),-118*
COc1ccc(C(=O)Nc2nc3ccccc3[nH]2)cc1OC,-147*
COc1ccccc1C(=O)Nc1nc(-c2cccs2)c(NC(C)=O)s1,-128*
CN(C)S(=O)(=O)c1ccc(C(=O)Nc2nnc(-c3ccc4c(c3)CCCC4)o2)cc1,69
C=CCn1cccc(C(=O)Nc2ccc(C)cc2)c1=O,-133*
O=C(CSc1ccccn1)Nc1ccc2c(c1)C(=O)c1ccccc1C2=O,-68*
SMILES,aSyn UTR act
Cc1cc(NCc2ccccn2)n2ncc(-c3ccccc3)c2n1,-155*
COc1ccc(/C=N/Nc2nnc(Cc3ccccc3)c(=O)[nH]2)cc1OC,-67*
O=C(Nc1nnc(-c2ccccc2)o1)NC1CCCCC1,-80*
Clc1cc(NCc2cccs2)ccc1N1CCOCC1,-105*
CC(=O)Nc1ccccc1OCC(=O)c1ccc2c(c1)OCO2,-99*
COC(=O)Cn1ncc2c(C)n(Cc3ccccc3)c(C)c2c1=O,-123*
C=CCn1c(SCC(=O)Nc2ccc(F)cc2F)nnc1-c1cnccn1,-107*
CN1CCN(/N=C/c2ccc(OCc3ccccc3)cc2)CC1,-73*
CCN(CC(=O)Nc1ccc2c(c1)OCCO2)C(=O)c1ccc(C(F)(F)F)cc1,-62*
CCCCCCCCCCOC(=O)Cn1c(COc2cccc(C)c2)[n+](C)c2ccccc21,65
N#C/C(=C\c1ccccc1)c1ccccn1,-100*
COc1ccc(-c2noc(-c3ccc4c(c3)OCO4)n2)cc1,-72*
CCN(CC)C(=O)C(=O)Nc1ccc(F)c(Cl)c1,-131*
Cc1ccc(OCCn2cnc3ccccc3c2=O)c([N+](=O)[O-])c1,-157*
O=C(Oc1ccc(N2C(=O)CCC2=O)cc1)c1ccccc1Cl,59
CC(C)OCCCNC(=S)NNC(=O)c1ccc(Cl)c(Cl)c1,-87*
CCc1nnc(NC(=O)c2cc(-c3ccccc3)nn2-c2ccccc2)s1,-165*
COc1ccc(-c2nnc(SC)o2)c(OC)c1,-85*
O=C(Nc1cccc(Cl)c1)c1cnn2cccnc12,-202*
CN(C)c1ccc(NC(=O)Nc2ccc3c(c2)nnn3C)cc1,-109*
CN(C)S(=O)(=O)c1ccc(N2C(=O)CC2(/C=C/c2ccccc2)C(=O)NC2CCCC2)cc1 (stereo not drawn),35
CC(C)(C)C(=O)O/N=C(\N)c1ccc(-c2csnn2)cc1,-131*
CC(=O)c1cccc(OCc2cc(C(=O)N(C)Cc3ccc(C)o3)no2)c1,-68*
CC(C)(C)CC(=O)Nc1cccc(-c2cn3cccnc3n2)c1,-107*
CN(C)c1ccc(NC(=O)Nc2cccc3ccccc23)cc1,-77*
SMILES,aSyn UTR act
N#Cc1cc2c(nc1SCC(=O)Nc1sc3c(c1C#N)CCC3)CCCC2,-240*
CCN=C1S/C(=C\c2cn(CC(=O)NCc3ccco3)c3ccccc23)C(=O)N1CC,65
CC(C)(C)c1ccc(NC(=O)Nc2ccc(F)cc2)cc1,-245*
COC(=O)c1ccc(N2CCN(c3ccccc3)CC2)c(N)c1,-134*
COc1ccccc1-c1c(C#N)c(N)nc2c1CCc1ccccc1-2,-196*
Cc1cc(C)cc(N(CC(=O)Nc2ccc(-c3nc4ccc(C)cc4s3)cc2)S(C)(=O)=O)c1,-100*
CC1Cc2cc(-c3csc(N)n3)ccc2O1 (stereo not drawn),-95*
CC1=CN2C(=N)/C(=C/c3ccco3)C(=O)N=C2S1,-219*
Cc1ccc(-c2cn(-c3ccccc3)c(=S)[nH]2)cc1C,-94*
CC(/C=N/NC(=O)c1ccc2nc(C)[nH]c2c1)=C\c1ccccc1,-67*
Cc1ccc(C(=O)Nc2cccnc2)cc1Cl,-172*
COc1cc(-c2cc3nc4ccccc4n3c(N)c2C#N)cc(OC)c1OC,45
CCC(=O)Nc1cccc(-c2ccc(N3CCN(C)CC3)nn2)c1,-73*
CC(=O)Nc1ccc(-c2csc(Nc3ccccn3)n2)cc1,-161*
Cc1ccccc1/C=C1\CCCc2ccccc2C1=O,-241*
CCNc1oc(COc2cccc(C)c2)nc1C#N,-95*
COC(=O)CSc1nc2ccc(C)cc2cc1C#N,-72*
N#C/C(=C\c1ccc(OC(=O)c2ccc(Cl)s2)cc1)c1nc2ccccc2[nH]1,-287*
Cn1c(NC(=O)CCC2CCCCC2)cc(=O)n(C)c1=O,-63*
O=C(/C=C\Nc1ccc2c(c1)OCO2)c1ccccn1,118
O=C(Nc1ccc(CSc2ccccc2)cc1)c1ccco1,-125*
CCCCNC(=O)Nc1nc2ccc(CC)cc2s1,-124*
COc1cn(-c2ccccc2)nc1C(=O)Nc1ccc(C)cc1,-90*
CCN(CC)c1ccc(NC(=O)Nc2cccc3ccccc23)cc1,-115*
N/C(=N\OC(=O)c1ccco1)c1ccc(Br)cc1,-200*
SMILES,aSyn UTR act
O=C(/C=C/NNC(=O)c1ccc(Cl)cc1)c1ccccc1,-77*
CCOC(=O)N1CCc2c(sc(NC(=O)C3COc4ccccc4O3)c2C(N)=O)C1 (stereo not drawn),-109*
O=[N+]([O-])c1ccc(-c2nc3ccc([N+](=O)[O-])cc3[nH]2)cc1,-143*
Cc1cc(C(=O)NC2CCCCCCC2)ccc1[N+](=O)[O-],-141*
Cc1ccc(-c2csc(NC(=O)c3ccc(Br)cc3)c2C(=O)O)cc1,-91*
CCN(C(=O)C1=COCCO1)c1nc2c(C)cccc2s1,-84*
Cc1cc(N2CCOCC2)nc2ccc(NC(=O)CCC(=O)N3CCN(c4cccc(C(F)(F)F)c4)CC3)cc12,-72*
Cc1ccc(Cn2c(SCc3cccnc3)nc3c2c(=O)n(C)c(=O)n3C)cc1,54
CCCCn1c(SCC(=O)N2c3ccccc3CCc3ccccc32)nc2c1c(=O)n(C)c(=O)n2C,74
O=C(Nc1ccc(N2CCCC2=O)cc1)c1cccc(F)c1,-98*
Cc1ccc2nc(-c3ccccc3O)c(Nc3ccc4c(c3)OCCO4)n2c1,-65*
